Measured values published in PubChem BioAssay (NCI).
About 79,000 compounds went through this panel and 15% of them were active in at least one assay; those are over-represented in the sample as a whole. A number with no mark means an inactive call. Active and inactive are the calls of the source. Cut-off read from the data, not from the text of the source: active = growth inhibition above about 70%; inactive = the rest.

Key:
[1] = NCI Yeast Anticancer Drug Screen. Data for the rad50 strain (AID 155);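 note: 0% = growth of vehicle-only cultures of the same strain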; settings: S. cerevisiae rad50 strain growth inhibition; at 50.0 µM; stronger effect = higher value
Summary of the method: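 Yeast carrying a defined DNA repair defect were exposed to test compounds, and growth was compared with vehicle-treated controls to give percent inhibition.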

[2] = NCI Yeast Anticancer Drug Screen. Data for the mec2-1 strain (AID 157); settings: S. cerevisiae mec2-1 strain, at 50.0 µM, stronger effect = higher value
Summary of the method: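 Readout is yeast growth inhibition, normalised to vehicle-treated controls, in the mec2-1 strain exposed to compound.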

[3] = NCI Yeast Anticancer Drug Screen. Data for the sgs1 mgt1 strain (AID 161);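 note: 0% = growth of cultures given vehicle only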; settings: S. cerevisiae sgs1 mgt1 strain, at 50.0 µM, stronger effect = higher value
Summary of the method: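 This yeast growth screen uses a strain with defined DNA-repair lesions; compound-treated growth is compared with vehicle-treated growth.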

[4] = NCI Yeast Anticancer Drug Screen. Data for the cln2 rad14 strain (AID 165);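 note: 0% = growth equal to vehicle treated cultures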; settings: S. cerevisiae cln2 rad14 strain, at 50.0 µM, stronger effect = higher value
Summary of the method: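 Relative to vehicle controls, growth inhibition of compound-treated cln2 rad14 yeast was recorded.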

[5] = NCI Yeast Anticancer Drug Screen. Data for the bub3 strain (AID 167); settings: S. cerevisiae bub3 mutant strain, at 50.0 µM, stronger effect = higher value
Summary of the method: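 Compounds were applied to a genetically altered yeast strain carrying a cell-cycle control defect. Growth inhibition was scored against vehicle-treated controls.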

[6] = NCI Yeast Anticancer Drug Screen. Data for the mlh1 rad18 strain (AID 175); settings: S. cerevisiae mlh1 rad18 strain growth inhibition; at 50.0 µM; stronger effect = higher value
Summary of the method: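 Test agents were incubated with a yeast strain of defined genotype (DNA damage repair defect). Inhibition of growth was derived by comparison with vehicle-exposed cultures.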

Structure (SMILES) | growth inhibition [1] | growth inhibition [2] | growth inhibition [3] | growth inhibition [4] | growth inhibition [5] | growth inhibition [6]
CC1COC(C(C)c2ccccc2)O1 (stereo unspecified) | -0.05% | -18.4% | -10.8% | -35.2% | -29.9% | 6.1%
O=C1CCC(=O)N1C(c1ccccc1)(c1ccccc1)N1C(=O)CCC1=O | -20.9% | 12.2% | -2% | 29.1% | 8.25% | -6.85%
Cc1cc2c(=O)cc(-c3ccccc3)oc2c(C(=O)O)c1C | -12.7% | -8.55% | 14.8% | -19.7% | -4.65% | -10.4%
CCCCCCCN=C(N)CSSCC(N)=NCCCCCCC | 98.9% (active) | 99% (active) | 99.3% (active) | 98.7% (active) | 98.9% (active) | 99.2% (active)
Cc1ccc(NC(=O)CCC(=O)C2Cc3ccccc3C2=O)cc1C (stereo unspecified) | -16% | -7.55% | -5.05% | 21.3% | 1.65% | 3.85%
COc1ccc(N2C(=O)C3c4[nH]c5ccccc5c4C4CCCCC4C3C2=O)cc1 (stereo unspecified) | -3.4% | 5.1% | -7.15% | 9.95% | -1.05% | -6.05%
O=CNc1ccc(-c2ccc(NC=O)cc2)cc1 | 27.6% | 4.5% | 7.75% | 13.1% | -12.8% | -6.4%
O=C(/C(=C/c1ccccc1)N1CCOCC1)c1cccc2ccccc12 | 18.9% | -2.15% | 17.1% | 14.7% | 21.4% | 19.9%
CN/N=C(\C(=O)Nc1ccc(C)c(C)c1)C(C(=O)OC)c1nc2ccc([N+](=O)[O-])cc2[nH]c1=O (stereo unspecified) | -42.9% | 2.7% | -19.1% | 19.3% | -1.25% | -18.2%
CN1C(=O)N(c2ccccc2)C2(CCN(CC3COc4ccccc4O3)CC2)C1=O (stereo unspecified) | 4.05% | -4.45% | 21.6% | 4.7% | -6.9% | 8.75%
Clc1ccccc1/C=N/N=C/c1ccccc1Cl | 5.65% | -3.95% | -9.05% | -21.9% | 1.7% | 4.9%
NC(=O)c1ccccc1N=NNc1ccccc1 | 17.5% | -4.65% | 2.8% | -28.5% | -25.1% | 16.1%
CC(/C=C/c1ccccc1)=N\NC(=O)c1ccccc1 | 44.8% | 5.3% | -5.4% | 4.3% | -15.1% | -47.1%
O=c1c2ccccc2c2ccccc2n1C(c1ccccc1)c1ccccc1 | -43% | -4.9% | 3.25% | -12.6% | -11.5% | -2%
CCN(CC)CCC1CCCCN1CC(=O)N1c2cc(Cl)ccc2NC(=O)CC1C (stereo unspecified) | 24.9% | 0.8% | 15.1% | -6.45% | 1.3% | 20.6%
CCC(CC)C(=O)OCCCc1ccccc1 | 3.95% | -0.05% | 10.4% | -7.4% | 11.9% | 4.4%
CCN1C(=O)/C(=C\c2coc3ccccc3c2=O)SC1=S | -2.6% | -34.7% | 0.2% | 0.5% | -23.7% | -0.2%
Cc1ccc(S(=O)(=O)NC(=O)NC23CC4CC(CC(F)(C4)C2)C3)cc1 | 37.9% | 21.4% | -13.6% | 9.5% | 13.8% | 2.1%
CCOc1ccc(NC(=O)c2cccc(C(=O)Nc3ccc(OCC)cc3)c2)cc1 | -13.8% | -12.3% | -8.15% | -20.9% | -5.35% | -0.7%
[O-][n+]1cc[n+]([O-])c2cc(O)ccc21 | -13.5% | -25.1% | 3.8% | -20.1% | 1.1% | 10.7%
CCc1nn2c(=O)nc(Oc3ccccc3)nc2s1 | -5.55% | 8.85% | 2% | 2.55% | 14.6% | 23.4%

Structure (SMILES) | growth inhibition [1] | growth inhibition [2] | growth inhibition [3] | growth inhibition [4] | growth inhibition [5] | growth inhibition [6]
[Fe+2].[NH-]C(Cc1ccc(O)cc1)C(=O)O.[NH-]C(Cc1ccc(O)cc1)C(=O)O (stereo unspecified) | 15.1% | 8.25% | 24.1% | 23.4% | -2.4% | 30.1%
NC(=O)C(CO)NC(=O)c1ccc[n+](Cc2ccccc2)c1 (stereo unspecified) | 5.3% | -1.6% | -1.2% | -4.5% | 0.15% | 27.9%
CSc1nnc(SCc2nn3c(=O)cc(C)nc3s2)s1 | -7.9% | -0.85% | 0.4% | 10% | 5.55% | 10.6%
Cn1ncc2c(NCc3ccccc3)nc(Cl)nc21 | 6.5% | -11.2% | 16.4% | -9.9% | 5.85% | 12.9%
CCOC(CN(C)C(=S)Nc1cccc2ccccc12)OCC | -27.1% | -30.1% | -2.2% | -6.45% | -6.9% | -13.2%
O=C(COc1ccc(Cl)c(Cl)c1)NCc1cccc(Cl)c1 | 6.1% | -8.65% | -1.7% | -2.85% | 36.4% | 30.9%
O=C(O)CSC1=NNC2(C(=O)N1)c1ccccc1-c1ccccc12 | 1.8% | -2% | 18.4% | -2.1% | -3.85% | 24.1%
COc1cccc2ccc(C(=O)c3ccccc3)nc12 | 34.2% | -3.2% | 7.8% | 23.6% | 28.2% | 15.9%
CC(C)(C)OC(=O)N(CCCN)CCCCN(CCCN)C(=O)OC(C)(C)C | 8.45% | -9.5% | 5.25% | 12.8% | -5.55% | -62%
CC(C)(C)S(=O)(=O)C[N+]1(C)CCOCC1 | 37.1% | 11.6% | -1.6% | -2% | -3.25% | 5.35%
CC(C)c1ccc(OC(=N)c2ccccc2)cc1 | 1.5% | -7.35% | -9.45% | -3.95% | 7.85% | 3.6%
CC1(C)CC(C)(OC(=O)c2ccccc2)N=N1 (stereo unspecified) | 14.6% | -11.1% | 20.1% | -16.4% | 4.35% | 11.1%
COc1ccc2c(c1)C1(C)CCCC(C)(C=O)C1CC2 (stereo unspecified) | 5.5% | -2.75% | -3.65% | -1.25% | 10.4% | 4.75%
CC(C)S(=O)(=O)/C=C(\I)c1ccccc1 | 3.7% | 8.7% | -11.2% | 6.9% | 33.2% | -11.4%
CN(C)CCC(=O)C(=Cc1ccc(O)cc1)C(=O)CCN(C)C | -35.2% | -38.1% | -2.4% | -3.5% | 7.1% | -39.5%
O=C(Nc1ccc(Cl)cc1)Nc1nnc2nc(CC(=O)c3ccc4ccccc4c3)c(=O)[nH]n12 | 12.9% | 9.45% | 2.2% | -16.3% | 21.8% | 1.3%
CC1(C)CCCC/C1=N\O | 5.5% | 24.2% | 3.8% | 24.4% | 23.2% | 3.3%
O=c1[nH]c2c([N+](=O)[O-])cc(Cl)cc2nc1/C=C(\O)c1ccncc1 | 42.5% | 8.75% | 42.6% | 9.45% | 18.3% | 51.4%
CCOCc1cnc(SC)nc1N | -0.75% | 7.35% | -9.45% | -0.25% | -0.15% | -14.4%
Cc1noc2c1NC(=O)OCC2 | 2.9% | 1.45% | -3.85% | -2% | 10.6% | -15.1%
